Laboratory results taken from PubChem BioAssay AID1159580 (chemical genetic matrix, 2015).
In all, about 5,500 compounds went through this assay and about 2,000 (36%) were called active. About 18% were inconclusive and are not listed. No stated cut-off is given here; in the data, active means normalized growth mostly below about 0.91 (no sharp cut-off); inconclusive means no clear call, values can overlap the other calls; inactive means mostly above about 0.92. The list shows a part of the results.

Test: chemical genetic growth profiling, strain panel (AID 1159580);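 further: tested at 20 µM; growth read once vehicle control cultures reached saturation at 30 °C; 1 = growth at the plate median or of vehicle wells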
Conditions: growth OD

Measured: normalized growth

O=C1O[C@@H](CO)[C@H](O)[C@@H](O)[C@@H]1O
inactive: S. cerevisiae deletion strains, locus YJR066W, strain TOR1, stronger effect = lower value 0.965 | S. cerevisiae deletion strains, locus YKL009W, strain mrt4, stronger effect = lower value 1.02 | S. cerevisiae deletion strains, locus YKL068W, stronger effect = lower value 0.999 | S. cerevisiae deletion strains, locus YKL085W, strain MDH1 (second series), stronger effect = lower value 0.998 | S. cerevisiae deletion strains, locus YKL085W, strain MDH1, stronger effect = lower value 0.998 | S. cerevisiae deletion strains, locus YKL160W, strain elf1, stronger effect = lower value 1.02 | S. cerevisiae deletion strains, locus YKL190W, strain CNB1, stronger effect = lower value 0.999 | S. cerevisiae deletion strains, locus YKR001C, strain vps1, stronger effect = lower value 0.985 | S. cerevisiae deletion strains, locus YKR026C, strain gcn3, stronger effect = lower value 1.01 | S. cerevisiae deletion strains, locus YKR091W, strain srl3, stronger effect = lower value 1.01 | S. cerevisiae deletion strains, locus YLL001W, strain dnm1, stronger effect = lower value 1.01 | S. cerevisiae deletion strains, locus YLL026W, stronger effect = lower value 1.02 | S. cerevisiae deletion strains, locus YLL041C, strain sdh2, stronger effect = lower value 1.02 | S. cerevisiae deletion strains, locus YLR027C, strain aat2, stronger effect = lower value 1.02 | S. cerevisiae deletion strains, locus YLR039C, strain RIC1, stronger effect = lower value 1.03 | S. cerevisiae deletion strains, locus YLR058C, strain SHM2, stronger effect = lower value 1.01 | S. cerevisiae deletion strains, locus YLR102C, strain apc9, stronger effect = lower value 1.01 | S. cerevisiae deletion strains, locus YLR113W, strain HOG1, stronger effect = lower value 0.963 | S. cerevisiae deletion strains, locus YLR221C, strain rsa3, stronger effect = lower value 1.01 | S. cerevisiae deletion strains, locus YLR258W, strain gsy2, stronger effect = lower value 1.04 | S. cerevisiae deletion strains, locus YLR262C, strain YPT6 (second series), stronger effect = lower value 1 | S. cerevisiae deletion strains, locus YLR262C, strain YPT6, stronger effect = lower value 1.08 | S. cerevisiae deletion strains, locus YLR268W, strain sec22, stronger effect = lower value 1.01 | S. cerevisiae deletion strains, locus YLR320W, strain mms22, stronger effect = lower value 1.02 | S. cerevisiae deletion strains, locus YLR330W, strain CHS5, stronger effect = lower value 1.01 | S. cerevisiae deletion strains, locus YLR342W, strain FKS1 (second series), stronger effect = lower value 1.04 | S. cerevisiae deletion strains, locus YLR342W, strain FKS1, stronger effect = lower value 1.03 | S. cerevisiae deletion strains, locus YLR357W, strain rsc2, stronger effect = lower value 1.01 | S. cerevisiae deletion strains, locus YLR370C, strain arc18, stronger effect = lower value 1.03 | S. cerevisiae deletion strains, locus YLR371W, strain rom2, stronger effect = lower value 1.01 | S. cerevisiae deletion strains, locus YLR384C, strain iki3, stronger effect = lower value 1.01 | S. cerevisiae deletion strains, locus YLR418C, strain cdc73, stronger effect = lower value 1.04 | S. cerevisiae deletion strains, locus YML016C, strain PPZ1, stronger effect = lower value 1.01 | S. cerevisiae deletion strains, locus YML032C, strain rad52, stronger effect = lower value 0.991 | S. cerevisiae deletion strains, locus YML120C, strain ndi1, stronger effect = lower value 1.01 | S. cerevisiae deletion strains, locus YML124C, strain tub3, stronger effect = lower value 1 | S. cerevisiae deletion strains, locus YMR058W, strain fet3, stronger effect = lower value 1.03 | S. cerevisiae deletion strains, locus YMR078C, strain ctf18, stronger effect = lower value 1 | S. cerevisiae deletion strains, locus YMR125W, strain sto1, stronger effect = lower value 1.02 | S. cerevisiae deletion strains, locus YMR129W, stronger effect = lower value 1.02 | S. cerevisiae deletion strains, locus YMR205C, strain PFK2, stronger effect = lower value 1.04 | S. cerevisiae deletion strains, locus YMR223W, strain ubp8, stronger effect = lower value 1.04 | S. cerevisiae deletion strains, locus YMR231W, strain pep5, stronger effect = lower value 1.02 | S. cerevisiae deletion strains, locus YMR307W, strain GAS1, stronger effect = lower value 1.05 | S. cerevisiae deletion strains, locus YNL067W, strain RPL9B, stronger effect = lower value 0.994 | S. cerevisiae deletion strains, locus YNL071W, strain lat1, stronger effect = lower value 1.02 | S. cerevisiae deletion strains, locus YNL128W, strain TEP1, stronger effect = lower value 1.02 | S. cerevisiae deletion strains, locus YNL183C, strain NPR1, stronger effect = lower value 0.944 | S. cerevisiae deletion strains, locus YNL209W, strain ssb2, stronger effect = lower value 1.03 | S. cerevisiae deletion strains, locus YNL233W, strain BNI4, stronger effect = lower value 1 | S. cerevisiae deletion strains, locus YNL248C, strain rpa49, stronger effect = lower value 1.06 | S. cerevisiae deletion strains, locus YNL250W, strain rad50, stronger effect = lower value 1.05 | S. cerevisiae deletion strains, locus YNL271C, strain bni1, stronger effect = lower value 0.993 | S. cerevisiae deletion strains, locus YNL298W, strain CLA4, stronger effect = lower value 1.01 | S. cerevisiae deletion strains, locus YNL307C, strain MCK1, stronger effect = lower value 1 | S. cerevisiae deletion strains, locus YNL322C, strain KRE1 (second series), stronger effect = lower value 1 | S. cerevisiae deletion strains, locus YNR049C, strain mso1, stronger effect = lower value 1.02 | S. cerevisiae deletion strains, locus YNR052C, strain pop2, stronger effect = lower value 1.01 | S. cerevisiae deletion strains, locus YOL006C, strain TOP1, stronger effect = lower value 0.992 | S. cerevisiae deletion strains, locus YOL012C, strain htz1 0.898 | S. cerevisiae deletion strains, locus YOL147C, strain pex11, stronger effect = lower value 1 | S. cerevisiae deletion strains, locus YOR001W, strain rrp6, stronger effect = lower value 1.01 | S. cerevisiae deletion strains, locus YOR061W, strain CKA2, stronger effect = lower value 1 | S. cerevisiae deletion strains, locus YOR069W, strain VPS5, stronger effect = lower value 1.01 | S. cerevisiae deletion strains, locus YOR070C, strain gyp1, stronger effect = lower value 1.03 | S. cerevisiae deletion strains, locus YOR080W, strain dia2, stronger effect = lower value 1.01 | S. cerevisiae deletion strains, locus YOR083W, strain WHI5, stronger effect = lower value 0.994 | S. cerevisiae deletion strains, locus YOR106W, strain vam3, stronger effect = lower value 1.01 | S. cerevisiae deletion strains, locus YOR136W, strain idh2, stronger effect = lower value 0.99 | S. cerevisiae deletion strains, locus YOR144C, strain elg1, stronger effect = lower value 1.01 | S. cerevisiae deletion strains, locus YOR184W, strain ser1, stronger effect = lower value 1 | S. cerevisiae deletion strains, locus YOR231W, strain MKK1, stronger effect = lower value 0.968 | S. cerevisiae deletion strains, locus YOR265W, strain rbl2, stronger effect = lower value 1.02 | S. cerevisiae deletion strains, locus YOR270C, strain vph1, stronger effect = lower value 1.06 | S. cerevisiae deletion strains, locus YOR290C, strain snf2, stronger effect = lower value 1.04 | S. cerevisiae deletion strains, locus YOR316C, strain cot1, stronger effect = lower value 1.01 | S. cerevisiae deletion strains, locus YPL051W, strain arl3, stronger effect = lower value 1 | S. cerevisiae deletion strains, locus YPL055C, strain LGE1, stronger effect = lower value 0.958 | S. cerevisiae deletion strains, locus YPL078C, strain atp4, stronger effect = lower value 1.03 | S. cerevisiae deletion strains, locus YPL106C, strain sse1, stronger effect = lower value 1.04 | S. cerevisiae deletion strains, locus YPL240C, strain hsp82, stronger effect = lower value 1.01 | S. cerevisiae deletion strains, locus YPL241C, strain CIN2, stronger effect = lower value 1 | S. cerevisiae deletion strains, locus YPL256C, strain CLN2, stronger effect = lower value 0.953 | S. cerevisiae deletion strains, locus YPR119W, strain clb2, stronger effect = lower value 1 | S. cerevisiae deletion strains, locus YPR141C, strain kar3, stronger effect = lower value 0.989 | S. cerevisiae deletion strains, locus YPR163C, strain tif3, stronger effect = lower value 1 | S. cerevisiae deletion strains, locus YPR167C, strain met16, stronger effect = lower value 1.01 | S. cerevisiae deletion strains, strain wtn01, stronger effect = lower value 0.997 | S. cerevisiae strains, strain wild type, stronger effect = lower value 1
